Assay results taken from PubChem BioAssay (Tox21).
Values without a mark were called inactive. Records with an inconclusive call do not appear. Entries that show only a call come without a potency. Calls of active or inactive are those of the source. Unless noted, calls follow the shape of the full dose curve.

Key:
[1] = Nuclear factor erythroid 2-related factor 2/antioxidant responsive element (Nrf2/ARE) small molecule agonists: qHTS cell viability counter screen in human keratinocytes (AID 1919968; active = well fitted curve in the direction sought with a large enough effect in the repeat runs; an effect the other way counts as inactive or inconclusive; also: nearly all actives have a fitted effect of over 55% in size)
Outline: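 In human HaCaT keratinocytes stably expressing an ARE-driven luciferase, compound exposure lasted 23 h at 37 C under 5% CO2. Viable cells are quantified with a protease-based fluorogenic reagent (CellTiter-Fluor) read 1 h after addition.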

[2] = Nuclear factor erythroid 2-related factor 2/antioxidant responsive element (Nrf2/ARE) small molecule agonists: luciferase reporter gene qHTS assay in human keratinocytes (AID 1919969); also: nearly all actives have a fitted effect of over 35% in size; also: potency is read from the fitted curve at half-maximal effect
[3] = target: Gonadotropin-releasing hormone receptor (Homo sapiens) (UniProt P30968); assay: Human gonadotropin-releasing hormone receptor (GnRHR) small molecule agonists, calcium flux assay in GnRHR-HEK293 cells (AID 1920063); also: nearly all actives have a fitted effect of over 35% in size
Outline: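 Intracellular calcium rise is the read-out: engineered human GnRHR HEK293 cells, dye-loaded, are exposed to DMSO-dissolved compounds and fluorescence at Ex/Em 480/540 is tracked for 3 min.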

[4] = target: KiSS-1 receptor (Homo sapiens) (UniProt Q969F8); assay: Human kisspeptin (KISS1R) small molecule agonists, calcium flux assay in KISS1R-HEK293 cells (AID 1920064; active = well fitted curve in the direction sought with a large enough effect in the repeat runs; an effect the other way counts as inactive or inconclusive)
Outline: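 Concentration-response testing used 15 concentrations in triplicate on human KISS1R-expressing HEK293 cells. Calcium-dependent fluorescence (Ex/Em 480/540) was followed kinetically for 3 min after compound transfer.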

[5] = G protein-coupled receptor (GPCR) small molecule agonists, calcium flux assay: HEK293 wild type cell line counter screen (AID 1920065)
Outline: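 Fluorescence intensity signals activation. After overnight (18 h) culture and a 1 h calcium dye load at 37 C, compounds are added by pin tool and the plate read at 480/540 nm for 3 min in 1 s steps.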

[6] = p53 small molecule agonists, cell-based qHTS assay with human liver microsomes: qHTS cell viability counter screen (AID 1963579); also: nearly all actives have a fitted effect of over 45% in size
Outline: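 Cytotoxicity counter screen: p53RE-bla, 4,000 cells/well; 5 h settle, 37 C/5% CO2; cpd + HLM 0.5 mg/mL + NADPH 0.5 mg/mL (final); 16 h, 37 C; CellTiter-Glo, 30 min RT, luminescence.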

[7] = p53 small molecule agonists, cell-based qHTS assay with rat liver microsomes: qHTS cell viability counter screen (AID 1963580); also: nearly all actives have a fitted effect of over 45% in size
Outline: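 After the beta-lactamase ratio was read, CellTiter-Glo was added to the same wells and luminescence measured at 30 min; cells had been treated 16 h at 37 C with compounds, rat liver microsomes and NADPH (0.5 mg/mL final each).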

[8] = target: 5-hydroxytryptamine receptor 2A (Homo sapiens) (UniProt P28223); assay: 5-hydroxytryptamine receptor 2A (HTR2A) small molecule antagonists, cell-based qHTS assay (AID 1963586); also: nearly all actives have a fitted effect of over 45% in size
Outline: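 CHO cells stably expressing human HTR2A were plated for 18 h at 37 C, then loaded with calcium dye for 1 h. Compounds were preincubated 5 min at room temperature before DOI (4 nM solution) was added. Kinetic fluorescence was read for 3 min.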

[9] = target: 5-hydroxytryptamine receptor 2A (Homo sapiens) (UniProt P28223); assay: 5-hydroxytryptamine receptor 2A (HTR2A) small molecule agonists, cell-based qHTS assay (AID 1963587); also: nearly all actives have a fitted effect of over 30% in size
Outline: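 CHO cells stably expressing human HTR2A, plated 18 h, loaded with calcium dye 1 h at 37 C. Agonist mode: compounds added and intracellular calcium fluorescence recorded kinetically for 2 min at 1 sec intervals.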

[10] = target: Muscarinic acetylcholine receptor M1 (Homo sapiens) (UniProt P11229); assay: Cholinergic receptor muscarinic 1 (CHRM1) small molecule antagonists, cell-based qHTS assay (AID 1963588); also: nearly all actives have a fitted effect of over 40% in size
Outline: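 Compounds were tested at 15 concentrations in three independent runs. Dye-loaded CHRM1-CHO cells were exposed 5 min at room temperature before stimulation by acetylcholine added at 50nM. Intracellular calcium was read kinetically on FDSS for 3 min.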

[11] = target: Muscarinic acetylcholine receptor M1 (Homo sapiens) (UniProt P11229); assay: Cholinergic receptor muscarinic 1 (CHRM1) small molecule agonists, cell-based qHTS assay (AID 1963589); also: nearly all actives have a fitted effect of over 35% in size
Outline: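 Fluorescent calcium dye reports M1 activation in stably transfected CHO cells. Compounds, 15 concentrations, added after 1 h dye loading at 37 C; kinetic reading at 1 sec intervals.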

[12] = cAMP Responsive Elements (CRE) small molecule agonists, cell-based qHTS assay (AID 1963590)
Outline: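 Compound exposure lasted 3 h at 37 C/5% CO2 in CRE-bla HEK 293T cells grown in assay medium with 10% dialyzed FBS and 25 mM HEPES. Reporter signal came from LiveBLAzer B/G FRET substrate, 2 h, room temperature.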

[13] = cAMP Responsive Elements (CRE) small molecule antagonists, cell-based qHTS assay (AID 1963591; active = well fitted inhibition curve with a large enough effect in the signal ratio in the repeat runs, not every such curve was filed as active; the % refers to the signal ratio)
Outline: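 Stimulation used NKH477 at a final 0.25 uM for 3 h in compound-treated CRE-bla HEK293T cells, seeded 18 h beforehand. Reporter activity was measured with LiveBLAzer B/G FRET substrate after 2 h at room temperature.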

[14] = target: Beta-2 adrenergic receptor (Homo sapiens) (UniProt P07550); assay: Adrenergic beta2 receptor (ADRB2) small molecule antagonists, cell-based qHTS assay (AID 1963592); also: nearly all actives have a fitted effect of over 50% in size; also: potency is read from the fitted curve at half-maximal effect
Outline: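 Assay format: CHO-ADRB2 cells, 18-20hr seeding at 37C/5% CO2, then compound plus 1nM isoproterenol agonist mix for 0.5hr RT. Homogeneous time-resolved fluorescence cAMP detection after 1hr, expressed as 665/615 nm ratio.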

[15] = target: Beta-2 adrenergic receptor (Homo sapiens) (UniProt P07550); assay: Adrenergic beta2 receptor (ADRB2) small molecule agonists, cell-based qHTS assay (AID 1963593);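 also: CHO cells stably overexpressing human ADRB2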
Outline: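 CHO cells stably over-expressing ADRB2 were plated overnight at 37C, then dosed with compounds plus a stimulation mix containing 100uM IBMX and 25uM Ro-20-1724 for 0.5hr at room temperature. cAMP was measured by HTRF competition, 1hr.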

[16] = target: D(2) dopamine receptor (Homo sapiens) (UniProt P14416); assay: Dopamine D2 receptor (DRD2) small molecule agonists, cell-based qHTS assay (AID 1963594); also: nearly all actives have a fitted effect of over 35% in size
Outline: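 HEK293 cells stably expressing human DRD2, pre-treated with PDE inhibitor Ro20-1724 (0.1 mM final) and compound 10 min at room temperature, then stimulated with NKH477 (200nM […]) for 30 min. cAMP read by HTRF (665/620 nm).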

[17] = target: D(2) dopamine receptor (Homo sapiens) (UniProt P14416); assay: Dopamine D2 receptor (DRD2) small molecule antagonists, cell-based qHTS assay (AID 1963595; active = well fitted inhibition curve with a large enough effect in the signal ratio in the repeat runs, with a control signal flat; the % refers to the signal ratio)
Outline: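 Stable D2 receptor HEK293 line, 24 h after seeding. Compound preincubated 10 min, then quinpirole (12 nM) with forskolin analogue NKH477 (200 nM), 30 min, room temperature. Detection by time-resolved FRET of cAMP.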

[18] = p53 small molecule agonists, cell-based qHTS assay: qHTS cell viability counter screen (AID 1963581); also: nearly all actives have a fitted effect of over 45% in size
Outline: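 Luminescence from CellTiter-Glo, reflecting ATP content, serves as the cytotoxicity measure; it is taken after the 2 h reporter substrate step in HCT-116 p53RE-bla cells dosed for 16 h at 37 C.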

Sequence of 5-hydroxytryptamine receptor 2A (Homo sapiens) (P28223 whole entry, looked up): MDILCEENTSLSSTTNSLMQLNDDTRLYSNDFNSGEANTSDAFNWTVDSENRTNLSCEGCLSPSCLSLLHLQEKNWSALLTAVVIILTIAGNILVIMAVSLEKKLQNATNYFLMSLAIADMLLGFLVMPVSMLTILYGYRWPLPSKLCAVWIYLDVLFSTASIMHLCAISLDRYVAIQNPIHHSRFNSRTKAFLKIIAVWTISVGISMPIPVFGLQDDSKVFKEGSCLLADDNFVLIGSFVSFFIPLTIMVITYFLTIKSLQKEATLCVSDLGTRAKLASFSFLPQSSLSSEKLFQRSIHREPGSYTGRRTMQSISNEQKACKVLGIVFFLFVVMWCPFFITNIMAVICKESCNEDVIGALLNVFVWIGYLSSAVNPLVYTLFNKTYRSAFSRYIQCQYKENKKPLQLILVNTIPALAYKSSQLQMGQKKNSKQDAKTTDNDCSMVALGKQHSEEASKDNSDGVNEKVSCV
Sequence of Gonadotropin-releasing hormone receptor (Homo sapiens) (P30968 whole entry, looked up): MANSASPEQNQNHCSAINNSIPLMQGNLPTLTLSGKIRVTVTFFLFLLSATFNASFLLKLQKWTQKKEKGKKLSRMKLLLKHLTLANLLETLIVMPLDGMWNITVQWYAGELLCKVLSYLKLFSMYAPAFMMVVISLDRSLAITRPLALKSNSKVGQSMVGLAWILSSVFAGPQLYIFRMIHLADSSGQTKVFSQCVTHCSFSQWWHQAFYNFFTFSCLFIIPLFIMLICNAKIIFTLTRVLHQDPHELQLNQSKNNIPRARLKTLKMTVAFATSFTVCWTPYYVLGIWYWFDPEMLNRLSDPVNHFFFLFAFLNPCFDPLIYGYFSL
Sequence of Muscarinic acetylcholine receptor M1 (Homo sapiens) (P11229 whole entry, looked up): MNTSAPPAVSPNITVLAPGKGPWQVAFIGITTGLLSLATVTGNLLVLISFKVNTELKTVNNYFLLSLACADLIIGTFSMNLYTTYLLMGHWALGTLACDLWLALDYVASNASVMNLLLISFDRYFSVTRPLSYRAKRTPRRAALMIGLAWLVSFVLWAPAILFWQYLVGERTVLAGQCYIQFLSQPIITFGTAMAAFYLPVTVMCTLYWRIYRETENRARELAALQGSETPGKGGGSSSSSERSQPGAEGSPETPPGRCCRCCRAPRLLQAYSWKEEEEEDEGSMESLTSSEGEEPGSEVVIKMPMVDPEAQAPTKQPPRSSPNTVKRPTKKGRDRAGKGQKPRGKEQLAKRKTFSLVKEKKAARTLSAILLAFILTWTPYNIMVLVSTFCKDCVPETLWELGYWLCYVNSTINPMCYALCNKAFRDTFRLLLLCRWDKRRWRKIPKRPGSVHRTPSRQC
Sequence of Beta-2 adrenergic receptor (Homo sapiens) (P07550 whole entry, looked up): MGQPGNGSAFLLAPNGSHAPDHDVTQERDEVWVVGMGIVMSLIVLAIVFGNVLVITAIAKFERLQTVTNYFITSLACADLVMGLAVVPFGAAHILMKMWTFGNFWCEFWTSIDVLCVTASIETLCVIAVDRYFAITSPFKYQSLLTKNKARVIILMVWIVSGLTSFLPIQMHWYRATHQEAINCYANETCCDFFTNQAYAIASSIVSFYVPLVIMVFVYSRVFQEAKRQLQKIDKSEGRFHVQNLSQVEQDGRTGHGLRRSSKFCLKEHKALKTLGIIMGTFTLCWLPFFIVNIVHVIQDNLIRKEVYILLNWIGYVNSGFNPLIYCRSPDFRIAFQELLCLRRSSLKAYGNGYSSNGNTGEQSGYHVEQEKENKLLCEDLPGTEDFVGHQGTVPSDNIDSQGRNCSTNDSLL
Sequence of D(2) dopamine receptor (Homo sapiens) (P14416 whole entry, looked up): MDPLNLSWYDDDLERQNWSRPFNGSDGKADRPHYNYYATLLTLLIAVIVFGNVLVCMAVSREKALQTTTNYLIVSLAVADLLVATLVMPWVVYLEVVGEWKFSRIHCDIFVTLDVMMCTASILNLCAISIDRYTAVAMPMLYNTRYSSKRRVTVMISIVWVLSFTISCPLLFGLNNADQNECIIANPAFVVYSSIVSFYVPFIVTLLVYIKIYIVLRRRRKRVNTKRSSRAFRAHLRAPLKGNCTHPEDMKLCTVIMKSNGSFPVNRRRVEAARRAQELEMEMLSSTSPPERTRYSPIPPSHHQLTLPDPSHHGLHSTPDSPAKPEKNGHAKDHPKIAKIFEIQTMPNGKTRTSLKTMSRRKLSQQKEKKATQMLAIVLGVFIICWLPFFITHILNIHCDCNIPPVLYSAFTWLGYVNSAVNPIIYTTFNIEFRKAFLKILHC
Sequence of KiSS-1 receptor (Homo sapiens) (Q969F8 whole entry, looked up): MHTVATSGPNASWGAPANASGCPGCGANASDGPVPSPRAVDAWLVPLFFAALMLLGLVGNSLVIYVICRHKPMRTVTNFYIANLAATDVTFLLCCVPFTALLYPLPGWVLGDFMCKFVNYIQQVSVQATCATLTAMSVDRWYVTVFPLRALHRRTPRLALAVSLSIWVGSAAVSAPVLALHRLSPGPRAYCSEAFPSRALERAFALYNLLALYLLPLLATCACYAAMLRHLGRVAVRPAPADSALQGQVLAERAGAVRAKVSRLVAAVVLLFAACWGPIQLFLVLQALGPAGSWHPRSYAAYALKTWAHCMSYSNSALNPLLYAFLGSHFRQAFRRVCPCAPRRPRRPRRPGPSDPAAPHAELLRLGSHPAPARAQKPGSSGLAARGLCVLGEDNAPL

CCCCCCOC(=O)CCCCCCCC(=O)OCCCCCC
Potency [1]: inactive
Potency [2]: inactive
Potency [3]: inactive
Potency [4]: inactive
Potency [5]: inactive
Potency [6]: inactive
Potency [7]: inactive
Potency [8]: inactive
Potency [9]: inactive
Potency [10]: inactive
Potency [11]: inactive
Potency [12]: inactive
Potency [13]: inactive
Potency [14]: inactive
Potency [15]: inactive
Potency [16]: inactive
Potency [17]: inactive

CCCCNc1ccc(C(=O)OCCOCCOCCOCCOCCOCCOCCOCCOCCOC)cc1
Potency [1]: inactive
Potency [2]: inactive
Potency [3]: inactive
Potency [4]: inactive
Potency [5]: inactive
Potency [6]: inactive
Potency [7]: inactive
Potency [8]: inactive
Potency [9]: inactive
Potency [10]: inactive
Potency [11]: inactive
Potency [12]: inactive
Potency [13]: inactive
Potency [14]: inactive
Potency [15]: inactive
Potency [16]: inactive
Potency [17]: inactive

CN[C@@H]1[C@@H](O)[C@@H](O[C@@H]2[C@H](O)[C@H](O[C@H]3OC(CN)=CC[C@H]3N)[C@@H](N)C[C@H]2N)OCC1(C)O (stereo partly specified)
Potency [1]: inactive
Potency [2]: inactive
Potency [3]: inactive
Potency [4]: inactive
Potency [5]: inactive
Potency [6]: inactive
Potency [7]: inactive
Potency [18]: inactive
Potency [12]: inactive
Potency [13]: inactive
Potency [14]: 2.66 µM (active)
Potency [16]: inactive
Potency [17]: inactive

CC(=O)OCC(=O)[C@H]1CC[C@H]2[C@@H]3CCC4=CC(=O)CC[C@]4(C)[C@H]3CC[C@]12C
Potency [1]: inactive
Potency [2]: inactive
Potency [3]: inactive
Potency [4]: inactive
Potency [5]: inactive
Potency [6]: inactive
Potency [7]: inactive
Potency [18]: inactive
Potency [11]: inactive
Potency [14]: inactive
Potency [16]: inactive
Potency [17]: inactive

CC(C)CCCCCOC(=O)CCCCC(=O)OCCCCCC(C)C
Potency [1]: inactive
Potency [2]: 48.6 µM (active)
Potency [3]: inactive
Potency [4]: inactive
Potency [5]: inactive
Potency [6]: inactive
Potency [7]: inactive
Potency [18]: inactive
Potency [10]: inactive
Potency [13]: inactive
Potency [17]: inactive

Cc1onc(-c2ccccc2)c1-c1ccc(S(N)(=O)=O)cc1
Potency [1]: inactive
Potency [2]: inactive
Potency [3]: inactive
Potency [4]: inactive
Potency [5]: inactive
Potency [6]: inactive
Potency [7]: inactive
Potency [18]: inactive
Potency [12]: inactive
Potency [13]: inactive
Potency [14]: inactive
Potency [15]: inactive
Potency [16]: inactive
Potency [17]: inactive

O=C1CCCCCO1
Potency [1]: inactive
Potency [2]: inactive
Potency [3]: inactive
Potency [4]: inactive
Potency [5]: inactive
Potency [6]: inactive
Potency [7]: inactive
Potency [8]: inactive
Potency [9]: inactive
Potency [10]: inactive
Potency [11]: inactive
Potency [12]: inactive
Potency [13]: inactive
Potency [14]: inactive
Potency [16]: inactive
Potency [17]: inactive

O=c1[nH][nH]c2ccccc12
Potency [1]: inactive
Potency [2]: 62.3 µM (active)
Potency [3]: inactive
Potency [4]: inactive
Potency [5]: inactive
Potency [6]: inactive
Potency [7]: inactive
Potency [8]: inactive
Potency [9]: inactive
Potency [10]: inactive
Potency [11]: inactive
Potency [13]: inactive
Potency [14]: inactive
Potency [15]: inactive
Potency [16]: inactive
Potency [17]: inactive
